# Test results from PubChem BioAssay (Tox21).
# Records with an inconclusive call do not appear. Activity calls are given as the source filed them. The call rests on the fitted dose curve; in most records, active means well fitted cell-killing curve with a large enough effect in the repeat runs; inconclusive means weak or mixed curves, or effect the other way; inactive means flat fitted curve, though single readings scatter.
# Test: Caspase-3/7 induction in HepG2 cells by small molecules, qHTS cell viability counter screen (AID 1346981); further: nearly all actives have a fitted effect of over 30% in size
# Conditions: CellTiter-Fluor fluorescence, 17 h; series mostly up to 92.4 µM
# Description: U.S. Tox21 Program National Center for Advancing Translational Sciences [NCATS] NIH Chemical Genomics Center [NCGC] U.S. Environmental Protection Agency [EPA] National Institutes of Environmental Health Sciences [NIEHS] National Toxicology Program [NTP] U.S. Food and Drug Administration [FDA] Tox21 Assay Overview: Apoptosis is a process of programmed cell death and plays a central role in the development of multicellular organisms. It is a highly regulated process and induces cell death by activating caspases, which are the members of cysteine aspartic acid-specific protease (caspase) family. Caspases involved in apoptosis are classified by their mechanism of action as initiator caspases (caspase-2, -8, -9 and -10) and executioner caspases (caspase-3, -6, and -7). Inhibition of apoptosis results in number of cancers, autoimmune diseases, inflammatory diseases and viral infection. To identify small molecule compounds that induce apoptosis, a homogeneous, luminescent Caspase-Glo 3/7 assay was used. Wild type HepG2 cells were used to screen Tox21 libraries for identifying caspase-3/7 activity inducers. Also cytotoxicity of the compounds was tested in parallel by measuring the cell viability using CellTiter-Fluor assay system in the same wells.
# Tox21 Assay Protocol Summary: HepG2 cells were dispensed at 2,000 per well in 5uL of culture medium into white solid bottom 1536-well plates (Corning Life Sciences, Corning, NY) using a Multidrop Combi (Thermo Scientific, Waltham, MA) dispenser. The assay plates were incubated at 37 C and 5% CO2 for 5hr, and then 23nL of compounds dissolved in DMSO and positive control were transferred using a Pintool station ([…], San Diego, CA). The assay plates were incubated at 37C and 5% CO2 for 17hr. For cytotoxicity read, after 16hr incubation at 37C, 1uL CellTiter-Fluor reagent (Promega Corporation, Madison, WI) was added to each well of the assay plates using Flying Reagent Dispenser (FRD, Aurora Discovery, San Diego, CA). After 1hr incubation at 37C and 5% CO2, the fluorescence signal was quantified using a ViewLux plate reader (PerkinElmer, Shelton, CT).
# On the % scale 0 is the no-effect control and ±100 the full control effect.
SMILES,outcome,"activity change, negative = cytotoxicity"
CC(=O)c1cc(C)oc1C,inactive,
C/C=C(\C)C(=O)OCCc1ccccc1,inactive,
O=C=NCC1CCCC(CN=C=O)C1 (stereo not given),inactive,
COC(=O)/C=C\C(=O)O,inactive,
C/C(=C1\CCOC(=O)S1)N(C=O)Cc1cnc(C)nc1N,inactive,
CC(C)CCOC(=O)c1ccccc1,inactive,
CCNC(=O)NCc1cccc(Cl)c1,inactive,
Cc1ccc(N)cc1S(=O)(=O)O,inactive,
CCN(CC)CCN,inactive,
CC1(C)[C@H]2CC[C@](C)(C2)[C@H]1O,inactive,
CC(=O)O[C@H]1C[C@@H]2CC[C@@]1(C)C2(C)C,inactive,
CC1CC(=O)CC(C)(C)C1 (stereo not given),inactive,
O=C(O)CNC(=O)CNC(=O)CNC(=O)CSC(=O)c1ccccc1,inactive,
CC(=O)CC(=O)OC(C)(C)C,inactive,
CC(C)c1ccc(C=O)cc1,inactive,
COc1cc(OC)nc(O[C@H](C(=O)O)C(OC)(c2ccccc2)c2ccccc2)n1,inactive,
CC(C)Cn1cnc2c1c(=O)n(C)c(=O)n2C,inactive,
O=C1CCC(=O)N1Cl,inactive,
CCOC(=O)CC1(C)OCC(C)O1 (stereo not given),inactive,
N[C@@H](Cc1ccc(O)cc1)C(=O)O,,-1.35% [at 8.39 µM] (inactive)

SMILES,outcome,"activity change, negative = cytotoxicity"
COc1cc2c(cc1OC)C(=O)C(CC1CCN(Cc3ccccc3)CC1)C2 (stereo not given),inactive,
C[C@@H](O)C(=O)O,inactive,
O=C[O][Al]([O]C=O)[O]C=O,inactive,
NCc1ccc(S(N)(=O)=O)cc1,inactive,
O=C(O)CCCCCC(=O)O,inactive,
C[C@H]1[C@@H](c2ccccc2)NC(=O)N1C,inactive,
NCCOCCN,inactive,
C[Si]1(C)O[Si](C)(C)O[Si](C)(C)O[Si](C)(C)O[Si](C)(C)O1,inactive,
CC(C)NCC(O)c1ccc2ccccc2c1 (stereo not given),inactive,
CC(C)[C@H]1CC[C@H](C)C[C@@H]1O,inactive,
O=C(CCCCC(=O)Nc1c(I)cc(I)c(C(=O)O)c1I)Nc1c(I)cc(I)c(C(=O)O)c1I,inactive,
CCOc1cccc(N)c1,inactive,
CC(C)(CO)C(O)C(=O)NCCCO (stereo not given),inactive,
CCCC(=O)OCCC(C)CCC=C(C)C (stereo not given),inactive,
CCC(C(=O)OCCN1CCOC(c2ccccc2)C1C)c1ccccc1 (stereo not given),inactive,
C=Cc1ccc(C(C)(C)C)cc1,inactive,
O=C1NC(c2ccccc2)(c2ccccc2)C(=O)N1COP(=O)(O)O,inactive,
O=C(Cn1ccnc1[N+](=O)[O-])NCc1ccccc1,inactive,
CCN1CCCC1CN (stereo not given),inactive,
CCOC(CN1CCN(CC(C)C(=O)c2ccccc2)CC1)c1ccccc1 (stereo not given),,-1.17% [at 19 µM] (inactive)
